Sampled rows, rich in hits. Any-hit rate of the full collection: about 5.9%.
LANA-H2B inh: blockers of LANA interaction with H2A/H2B – biochemical, FP readout, HTS, primary screen | Protein LANA1 (Human herpesvirus 8 type P (isolate GK18)), Q9QR71 | cell-free LANA-H2A/H2B peptide, fluorescence polarization | inhibition, % (no concentration beside the values) | 320,000 compounds, 0.6% hits | AID 2629, 2010; in the data active means inhibition mostly above about 10%, no sharp cut-off; inactive means mostly below about 6.7%
ALR H2O2 inh: inhibitors of human ALR sulfhydryl oxidase, primary screen, biochemical, H2O2 detection, HRP-luminol luminescence, single point; FAD-linked sulfhydryl oxidase ALR (Homo sapiens), P55789; purified ALR, DTT oxidation; inhibition, % (concentration not given with the values); 290,000 compounds, 3.8% hits;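 active means mean replicate inhibition above about 79%, with every replicate also reaching it, limit read from the data; inconclusive means only one of the two criteria met; inactive means mean below limit and not every replicate reaching it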
ABHD5-PLIN5 inh: ABHD5-PLIN5 interaction inhibitors, primary screen, cell lysate, split luciferase complementation, luminescence | Split G. princeps luciferase complementation, 4 h | inhibition, % at 4 µM | 360,000 compounds, 0.78% hits | AID 602281, 2012 | Perilipin-5 (Homo sapiens) + 1-acylglycerol-3-phosphate O-acyltransferase ABHD5 (Homo …;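 active means inhibition above the mean inhibition across every tested compound plus 3 SD, cut at about 22% in these data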;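 further: 0% = DMSO only wells and the 100% control is not disclosed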
Rtt109 HAT inh: inhibitors of C. albicans Rtt109/Vps75 HAT, primary screen, biochemical, ThioGlo CoA-SH fluorescence, plate reader; Histone acetyltransferase RTT109 (Candida albicans (strain SC5314 / ATCC MYA-2876)), …; purified Rtt109/Vps75, 4 h; inhibition, % at 34.9 µM; 330,000 compounds, 0.16% hits; AID 540336, 2011;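 active means inhibition of at least 50% in every replicate; inconclusive means best replicate reaches 50% inhibition but some replicates fall short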
PRMT1 inh: PRMT1 methyltransferase inhibitors, primary screen, biochemical, fluorescence polarization | Protein arginine N-methyltransferase 1 (Homo sapiens), Q99873 | recombinant PRMT1, activity-based probe fluorescence polarization | inhibition, % at 2.79 µM | 370,000 compounds, 1.3% hits;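 active means inhibition above about 21% made by adding two undisclosed values, limit read from the data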
Target sequence (Q99873 whole entry, looked up): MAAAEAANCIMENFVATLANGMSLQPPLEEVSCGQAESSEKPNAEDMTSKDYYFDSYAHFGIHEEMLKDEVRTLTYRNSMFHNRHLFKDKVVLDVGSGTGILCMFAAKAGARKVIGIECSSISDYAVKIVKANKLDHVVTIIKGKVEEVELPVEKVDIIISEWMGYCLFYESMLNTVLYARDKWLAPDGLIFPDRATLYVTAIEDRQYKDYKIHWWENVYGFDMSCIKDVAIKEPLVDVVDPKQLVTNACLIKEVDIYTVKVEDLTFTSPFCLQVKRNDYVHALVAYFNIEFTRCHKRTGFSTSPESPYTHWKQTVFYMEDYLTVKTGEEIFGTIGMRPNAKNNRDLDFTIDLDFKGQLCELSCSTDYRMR
rCAG binder-1: binders of r(CAG) RNA repeats, primary screen, biochemical, fluorescence. r(CAG) RNA repeat, TO-PRO-1 dye displacement fluorescence. inhibition, % at 3 µM. 370,000 compounds, 1.3% hits;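 active means inhibition above the plate cutoff, the mean of all test compounds on that plate plus 3 SD, cut at about 35% in these data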;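 further: 0% = DMSO alone and 100% = 100 µM mitoxantrone as full dye displacement; higher means more dye released from RNA so lower well fluorescence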
rCAG binder conf: small molecules binding CAG repeat RNA – biochemical, fluorescence, confirmation | inhibition, % at 3 µM | 4,300 compounds, 70% hits | r(CAG) RNA repeat, TO-PRO-1 dye displacement fluorescence | shares compounds with rCAG binder-1;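 active means inhibition above a per-plate cutoff, the mean inhibition of sample wells plus 3 SD, cut at about 35% in these data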;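 further: loss of TO-PRO-1 fluorescence as compound displaces dye from 1x1 AA loop RNA; 0% = DMSO only wells and 100% = 100 µM mitoxantrone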
dCAG dye counter: displacement of TO-PRO-1 from CAG DNA duplex, counter-screen for rCAG RNA repeat binder project, biochemical, fluorescence, TO-PRO-1 dye, d(CAG) DNA oligo. shares compounds with rCAG binder-1. d(CAG) DNA oligo TO-PRO-1 dye displacement. inhibition, % at 3 µM. 4,300 compounds, 94% hits;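 active means inhibition above its plate's cutoff, the mean test-well inhibition plus 3 SD, cut at about 4.8% in these data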;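 further: 0% = DNA dye mix with DMSO and 100% = 100 µM mitoxantrone; hits displace the dye from DNA and so lower well fluorescence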
DNA CAG DR: inhibitors of DNA CAG/GTC TO-PRO-1 complex, dose response, counter-screen for rCAG RNA repeat binder project, biochemical, fluorescence, TO-PRO-1 dye; shares compounds with rCAG binder-1; DNA CAG/GTC duplex TO-PRO-1 dye displacement fluorescence; IC50, µM; 250 compounds, 20% hits; AID 686960, 2013; in the data active means IC50 below about 10 µM
dCAG TOPRO ctr: TO-PRO-1 dye complex inhibitors on d(CAG) DNA, dose response, counter-screen, biochemical, fluorescence, late stage; d(CAG) DNA duplex TO-PRO-1 dye displacement; 30 compounds, 80% hits; shares compounds with rCAG binder-1; IC50, µM
rCAG binder-2: molecules binding r(CAG) RNA repeats, late stage dose response, late-stage follow-up, biochemical, fluorescence, dose response, powder samples | 30 compounds, 100% hits | AID 720651, 2013 | IC50, µM | shares compounds with rCAG binder-1 | r(CAG) RNA TO-PRO-1 dye displacement
PRMT1 confirm: PRMT1 methyltransferase inhibitors, confirmation, biochemical, fluorescence polarization, triplicate. shares compounds with PRMT1 inh. recombinant His-PRMT1, activity-based probe fluorescence polarization. inhibition, % at 2.79 µM. 3,300 compounds, 42% hits. AID 687036, 2013;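 active means mean inhibition across replicates above the hit cutoff derived for the earlier primary screen, cut at about 22% in these data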
Active calls of the source: *; i = inactive; u = inconclusive; x = not tested or not shown. Unless noted, how the calls were made is not given here.

SMILES | LANA-H2B inh | ALR H2O2 inh | ABHD5-PLIN5 inh | Rtt109 HAT inh | PRMT1 inh | rCAG binder-1 | rCAG binder conf | dCAG dye counter | PRMT1 confirm | others
C=CCNC(=O)CN(C(=O)c1ccncn1)c1cccc(Br)c1 | x | x | x | x | -2 | 1 | x | x | x
COc1ccc(N2CC(C(=O)Nc3nnc(SCC(=O)N4CCOCC4)s3)CC2=O)cc1 (stereo not drawn) | 0 | -5 | -8 | 2 | 4 | 6 | x | x | x
CC(NC(=O)c1c(O)c2ccccc2n(C)c1=O)c1ccccc1 (stereo not drawn) | -1 | 3 | 0 | -11 | 3 | 1 | x | x | x
CCC1CCC(C(=O)NNC(=O)c2cc(-c3ccco3)[nH]n2)CC1 (stereo not drawn) | 1 | 13 | 20 | 1 | 83* | 46* | 4 | 2 | 2
CCc1ccc(NC(=O)C(C)Sc2nc(-c3ccco3)c(C#N)c(=O)[nH]2)cc1 (stereo not drawn) | -6 | 98* | -1 | 23 | 26* | 79* | 70* | 33* | 38* | DNA CAG DR=9.7*;dCAG TOPRO ctr=3.3*;rCAG binder-2=1.1*
CCOC(=O)c1c(N)sc(=S)c2c1CCC2 | 8 | -2 | -4 | 7 | 27* | 36* | 54* | 23* | 16 | DNA CAG DR=>30
COc1ccccc1OCCOc1ccc(/C=C2\C(=N)N3N=C(S(C)(=O)=O)SC3=NC2=O)cc1 | 2 | x | 1 | 0 | 4 | 32 | x | x | x
CCCSc1nnc(NC(=O)CSc2sc3c(O)cc(=O)[nH]c3c2C#N)s1 | 3 | u | 0 | 18 | 34* | 65* | 80* | 46* | 15
CCOc1ccc(N2CSC3=C(C#N)C(c4ccco4)CC(=O)N3C2)cc1 (stereo not drawn) | 7 | 9 | -6 | -1 | 71* | 69* | 48* | 17* | 70*
CN(C)c1ccc(C=Nc2ccccc2)cc1 | 0 | -5 | -3 | 6 | -3 | 2 | x | x | x
Cc1nc2cc(-c3ccsc3-n3c(C)ccc3C)[nH]n2c(=O)c1Cl | -1 | 43 | 0 | 6 | 25* | 51* | 60* | 26* | 9
CCOc1ccc(Nc2ccc(N)c(S(=O)(=O)O)c2)cc1 | x | x | 3 | -5 | 36* | 55* | 52* | 18* | 10
COc1ccccc1N=Cc1c(C)[nH]n(-c2ccc(C)cc2C)c1=O | 1 | 3 | -1 | 4 | 1 | 6 | x | x | x
Nn1c(SCC(=O)Nc2ccccc2-c2ccccc2)nnc1-c1cc(-c2ccc(F)cc2)n[nH]1 | x | x | x | x | -1 | 7 | x | x | x
O=C(NCCCc1ccccc1)[C@H](Cc1c[nH]c2ccccc12)NC1(C(=O)NCCc2c[nH]c3ccccc23)CCOCC1 | x | x | x | x | -2 | x | x | x | x
